PubChem BioAssay AID686978 (National Center for Advancing Translational Sciences (NCATS), 2013)
Out of some 420,000 compounds screened, about 64,000 (15%) were called active. Another 27% or so got no clear call; they are omitted. Calls follow the shape of the dose curve; as a rule, active = well fitted inhibition curve with a large enough effect; inconclusive = small, poorly fitted or top-dose-only effect; inactive = flat fitted curve, though single readings scatter. A selection follows. Entries that show only a call come without a potency.

Assay: qHTS for Inhibitors of human tyrosyl-DNA phosphodiesterase 1 (TDP1): qHTS in cells in absence of CPT; also: nearly all actives have a fitted effect of over 55% in size
Conditions: DT40 Tdp1-/- hTDP1 cells, no CPT, ATP luminescence, 48 h; activity change, negative = growth inhibition: at 46.2 µM (top of the series)
In short: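 No-CPT arm: Tdp1-/-;hTDP1 DT40 cells (400/well) plus compounds, incubated ≥48 hr at 37 °C. Readout CellTiter-Glo luminescence.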
Potency is read from the fitted curve at half-maximal effect.

Compound | Potency
CCOc1ccc(NC(=O)N2CCN(CC)CC2)cc1 | inactive
Cc1ccc(NC(=O)c2csc3c2CCCC3)cc1 | inactive
Cc1cccc(-n2cc(CN3CCN(C(=O)c4ncn[nH]4)CC3)c(-c3cccc(F)c3)n2)c1 | inactive
COc1ccc(NC(=O)CN(C)C(=O)c2cccc(S(=O)(=O)N3CCN(c4ccccc4)CC3)c2)cc1 | 20.6 µM (active)
COc1ccccc1-c1ccc(C(=O)N(C)C(C)c2ccon2)c(N2CCN(c3ccccc3F)CC2)n1 (stereo not given) | inactive
CN(Cc1ccc(F)cc1Cl)S(=O)(=O)c1cccs1 | inactive
O=C(NCCCNC(=O)c1ccccc1Cl)c1cnccn1 | inactive
CCOC(=O)c1ccc(CSc2nnc3cc(C)c4ccccc4n23)cc1 | 20.6 µM (active)
C=CCC[C@@H](Cc1ccc(F)cc1)C(=O)OC[C@@H](C)NC(=O)[C@H](CC=C)CC(=O)N(CCO)Cc1ccccc1 | 8.2 µM (active)
CN(CC(=O)Nc1c(Cl)cccc1Cl)C(=O)c1ccncc1 | inactive
O=C(O)CSCC(=O)Nc1cccc(C(F)(F)F)c1 | inactive
CCCS(=O)(=O)N1CCC(C(=O)NCCCN(C)Cc2ccccc2)CC1 | inactive
CN(C)S(=O)(=O)c1cccc(C(=O)Nc2cccnc2)c1 | inactive
CSc1nc(-c2ccco2)nn1C(=O)CCc1ccccc1 | inactive
Cn1cccc1/C=C1\SC(=O)N(CC(=O)Nc2ccc(F)cc2)C1=O | inactive
COc1ccc(-c2cc(=O)c3c(O)cc(O[C@@H]4O[C@H](CO[C@@H]5O[C@@H](C)[C@H](O)[C@@H](O)[C@H]5O)[C@@H](O)[C@H](O)[C@H]4O)cc3o2)cc1O | inactive
Cc1cc(C(=O)NC2CC(C)(C)Cc3c2cnn3-c2ccccc2)n[nH]1 (stereo not given) | inactive
CCN(CC)c1ccc(NC(=O)CN2C(=O)c3cccnc3Oc3ccc(Cl)cc32)c(C)c1 | 13 µM (active)
O=C(COC(=O)CCCSc1nc2ccccc2[nH]1)Nc1ccc(Oc2ccccc2)cc1 | inactive
NS(=O)(=O)c1ccc2nc(NC(=O)CS(=O)(=O)c3ccc(F)cc3)sc2c1 | inactive
O=C(NCCN1C(=O)C2C3C=CC(C3)C2C1=O)Nc1ccccn1 (stereo not given) | inactive
Cc1cc(Cl)ccc1N1C(=O)CC(SCCC(=O)O)C1=O (stereo not given) | inactive
CCc1nnc(NC(=O)CSc2nnc(COc3ccc(C#N)cc3)n2-c2ccccc2)s1 | inactive
Cc1ccc(-c2nnc(SCC(=O)N/N=C/c3cccs3)n2-c2ccc(C)cc2)cc1 | 14.6 µM (active)
CC1(OC(=O)CCc2ccccc2)C(=O)C=C2C=C(c3ccc(C#N)cc3)N(CCc3ccccn3)C=C2C1=O (stereo not given) | inactive
Cc1cccc(N2C(=O)c3cccnc3C2=O)c1 | inactive
CCC(=O)N1CCC(C(N)=O)(N2CCCCC2)CC1 | inactive

Compound | Potency
COc1ccc(Cn2c(=O)oc3ccccc32)cc1 | inactive
CCOc1ccc(CNC(=O)c2ccc3c(c2)nnn3C2CCCC2)cc1 | inactive
Cc1ccc(-c2ccnc(-n3ncc(C(=O)N(C)Cc4cccc5ncccc45)c3C3CC3)n2)o1 | inactive
CC(C)(C)N1C(=O)[C@H]2[C@@H](c3ccc(Br)cc3)N3C(=O)N(c4cccc(Cl)c4)C(=O)[C@@]3(C)[C@H]2C1=O | inactive
CC(=O)Nc1c(-c2ccc(C)cc2)nc2ccc(Cl)cn12 | inactive
CC(C)(C)c1cc[n+](-c2[nH]c(=O)sc2/C=N/N=C(\[O-])c2ccccc2)cc1 | inactive
O=C(c1cnccn1)N1CCC[C@@]2(CCN(Cc3ccncc3)C2)C1 | inactive
NC(=O)C1CCN(C(=O)c2cc(S(=O)(=O)N3CCN(c4ccccc4)CC3)ccc2Cl)CC1 | 6.51 µM (active)
Cc1ccc(NC(=O)C(c2ccccc2)N2CCN(C(=O)c3ccco3)CC2)cc1 (stereo not given) | inactive
Cc1ccccc1-c1nc(N(C)Cc2ccco2)c2ccccc2n1 | inactive
CCOC(=O)N1CCN(S(=O)(=O)c2cc3c(cc2C)NC(=O)CO3)CC1 | inactive
CC(=O)c1nn(-c2cccc(C(F)(F)F)c2)c(=O)[nH]c1=O | inactive
Cc1c(C(=O)N(C)C)sc2c1c(=O)n(-c1ccc(F)cc1)c(=O)n2CC(=O)N(C)c1ccccc1 | inactive
O=C(NCCCN1CCCCC1)c1ccc2c(c1)NC(=O)C(N1CCOCC1)S2 (stereo not given) | inactive
CN1CCN(c2ccc(NC(=O)c3ccc4c(c3)[nH]c(=O)n4Cc3ccc(F)cc3)cc2)CC1 | 29.1 µM (active)
O=C(COC(=O)c1cc(-c2cccs2)nn1-c1ccccc1)Nc1cc([N+](=O)[O-])ccc1Cl | inactive
O=S(O)CNc1ccc(S(=O)(=O)c2ccc(NCS(=O)O)cc2)cc1 | inactive
S=c1[nH]nc(-c2ccco2)n1/N=C/c1ccccc1 | inactive
C=CCN(N=Nc1cccc([N+](=O)[O-])c1)c1cccc([N+](=O)[O-])c1 | inactive
CCCc1nc(SCC(=O)Nc2ccccc2OC)c2c(=O)n(C)c(=O)n(C)c2n1 | 23.1 µM (active)
Cc1cn(C)c(CC(=O)NCc2ccc(Cl)cc2)c1C(=O)O | inactive
NC(=O)Cn1cc(/C=N\NS(=O)(=O)c2ccccc2)c2ccccc21 | inactive
CCN1CCN(c2nc(Nc3cc(OC)ccc3OC)nc(Nc3cc(OC)ccc3OC)n2)CC1 | 23.1 µM (active)
CCOC(=O)c1csc(NC(=O)c2ccc(S(=O)(=O)N3CCCC3)cc2)n1 | inactive
O=C(/C=C/[C@H]1O[C@@H](n2ccc(=O)[nH]c2=O)[C@H](O)[C@@H]1O)NCc1ccccn1 | inactive
Cc1cc2nc(-c3ccc(F)cc3)c(Cc3ccsc3)n2c(C)c1Br | 11.6 µM (active)
COc1ccc(-c2nc(S(=O)(=O)c3ccccc3)c(N3CCCCC3)o2)cc1 | 18.4 µM (active)

Compound | Potency
CCC(CC)NC(=O)CSc1nnc(-c2c[nH]c3ccccc23)o1 | inactive
CSc1cc(C)[nH]c(=O)n1 | inactive
CCOC(=O)c1c(C)oc2cc(Sc3ccccc3)c(O)c(O)c12 | 25.9 µM (active)
COc1cc(CCN=Cc2ccccc2O)c([N+](=O)[O-])cc1OC | inactive
N#Cc1cccc(CSc2ncnc(N)n2)c1 | inactive
CCOC(=O)c1ccc(NC(=O)CC2C(=O)N(c3ccccc3)C(=O)N2Cc2cccs2)cc1 (stereo not given) | 20.6 µM (active)
COc1cccc(CNC(=O)C2CC(=O)N(C3CCCCCCC3)C2)c1 (stereo not given) | inactive
Cc1sc2c(c1C)c(=O)n(-c1ccccc1)c(=O)n2CC(=O)NCC1CCCO1 (stereo not given) | inactive
CC1(C)CC(=O)C(N=Nc2ccc(S(=O)(=O)N3CCCCCC3)cc2)=C(O)C1 | inactive
CC(NC(=O)COc1ccc(-c2ccccc2)cc1)C1CCCO1 (stereo not given) | 11.6 µM (active)
CCOc1cc2ccccc2cc1C(=O)Nc1ccccn1 | inactive
COCCn1cnnc1SCC(=O)Nc1cccc(S(=O)(=O)N2CCCCC2)c1 | inactive
O=S1(=O)CCOC[C@H](Cc2ccccc2)N1Cc1ccccc1Br | inactive
CNc1cnc(-c2cc(OC)c(OC)c(OC)c2)cn1 | inactive
COC(=O)c1ccc(NC(=O)C23CC4CC(C2)CC(n2cnc(Cl)n2)(C4)C3)cc1 | 16.4 µM (active)
O=S(=O)(Cc1nnnn1-c1ccccc1)c1ccccc1 | inactive
O=C(Nc1ccccc1)c1ccccc1Br | inactive
CC(=O)Nc1ccc(NC(=O)COc2ccccc2C(=O)Nc2cccc(Cl)c2Cl)cc1 | inactive
COc1ccc(NS(=O)(=O)c2ccc(Oc3c(C#N)cccc3C#N)cc2)cc1 | 5.8 µM (active)
O=c1cc(O)nc(SCc2ccccc2Cl)[nH]1 | inactive
CCn1c(C(C)NC(=O)c2ccc(C)cc2)n[nH]c1=S (stereo not given) | inactive
O=[N+]([O-])c1cc(-c2nc(-c3ccccc3)no2)ccc1NCc1ccco1 | inactive
FC(F)Oc1ccccc1NC(=S)Nc1cccc(Cl)c1Cl | inactive
CCN(CC)S(=O)(=O)c1ccc(-c2cn3ccc(C)cc3n2)cc1 | inactive
CCc1nnc(NC(=O)c2cc(S(=O)(=O)N3CCN(CC)CC3)ccc2Cl)s1 | inactive
Cc1ccc2nc(-c3ccccc3)cc(C(=O)O)c2c1 | inactive
C#CC(CCN1CCCCC1)(OC)c1ccccc1 (stereo not given) | inactive

Compound | Potency
Cc1ccc2cc(C)c(N3CCC(C)CC3)nc2c1 | inactive
Cc1cc(C)nc(SCC(=O)c2ccc(Cl)cc2)n1 | inactive
COc1ccc(-c2cn3c(n2)sc2cc(C(=O)Nc4ccccc4F)ccc23)cc1 | 3.66 µM (active)
C[n+]1ccc(C(=O)NCc2ccccc2)cc1 | inactive
COc1ccc(C(=O)OCC(=O)Nc2cccc(C(C)=O)c2)cc1OC | inactive
Fc1ccc2cnc(-c3ccccc3)cc2c1 | inactive
CC1(C)CC(=O)C(N=Nc2c(F)cccc2F)=C(O)C1 | inactive
COCc1c(N)c(C)nc(Cl)c1C#N | inactive
NC(=O)Nc1ccc(C(=O)OCC(=O)NC2CCCc3ccccc32)cc1 (stereo not given) | inactive
CCN(CC)C(=O)c1ccc(O)c(OC)c1 | inactive
N#C/C(=C\c1ccccc1)c1n[nH]c(Cn2cncn2)n1 | inactive
COc1ccc(NC(=O)CN(C)C(=O)CNC(=O)C2CCCCC2)cc1 | inactive
Cc1cccc(OCCNC(=O)CSc2ccc(C(F)(F)F)cc2[N+](=O)[O-])c1 | 16.4 µM (active)
Cc1ccc(C(=O)OC2=CC(=O)CC(C)(C)C2)cc1 | inactive
CCOC(=O)C1CCN(CC(=O)Nc2ccc(OC)c(S(=O)(=O)N3CCCCC3)c2)CC1 | inactive
COc1cc(C(c2c(NC(=O)c3ccco3)sc(C)c2C)N2CCOCC2)cc(OC)c1OC (stereo not given) | 29.1 µM (active)
Cc1cccc(C(=O)NCCCN2CCCC2=O)c1 | inactive
COc1ccccc1C1=CC(=O)CCC1 | inactive
NS(=O)(=O)c1ccc(N2C(=O)C3C4CC(C(Br)C4Br)C3C2=O)cc1 (stereo not given) | inactive
O=C(COc1ccc([N+](=O)[O-])cc1)Nc1cccc(C(=O)Nc2ccccc2C(=O)O)c1 | inactive
CCCOC(=O)c1[nH]c2c(c1C)C(=O)CC(c1cccs1)C2 (stereo not given) | 0.58 µM (active)
Cc1cccc(NC(=O)CN2C(=O)CNC2=O)c1 | inactive
CC1CCCN(CC(=O)Nc2cc(Cl)ccc2Oc2ccccc2)C1 (stereo not given) | 16.4 µM (active)
Cc1cc(C)c[n+](-c2nc3ccccc3nc2[N-]S(=O)(=O)c2cccs2)c1 | inactive
